Laboratory results from PubChem BioAssay (NCI).
Compounds without any hit were thinned out: in the full panel of roughly 83,000, 20% have a hit.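 Method: cells in 96-well plates; compound added at one concentration; 48 h incubation; percent growth measured; values under 10 scored active.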 Active and inactive are the calls of the source.

Columns and labels:
Test in all cases: NCI-60 one-dose screen, 48 h (100 = growth as untreated, 0 = no growth, -100 = all killed)
Conditions in all cases: 10 µM unless noted
NCI-H23 lung = test system: NCI-H23 lung
NCI-H226 lung = test system: NCI-H226 lung
NCI-H322M lung = test system: NCI-H322M lung
HOP-62 NSCLC = test system: HOP-62 NSCLC
NCI-H460 lung = test system: NCI-H460 lung
NCI-H522 lung = test system: NCI-H522 lung
A549/ATCC NSCLC = test system: A549/ATCC NSCLC
786-0 renal = test system: 786-0 renal
COLO 205 colon = test system: COLO 205 colon
DU-145 prostate = test system: DU-145 prostate
K-562 leukemia = test system: K-562 leukemia
MALME-3M melanoma = test system: MALME-3M melanoma
MDA-MB-231 breast = test system: MDA-MB-231 breast
RXF 393 renal = test system: RXF 393 renal
SF-268 CNS = test system: SF-268 CNS
SF-295 CNS = test system: SF-295 CNS
SF-539 CNS = test system: SF-539 CNS
UACC-257 melanoma = test system: UACC-257 melanoma
M14 melanoma = test system: M14 melanoma
HOP-92 NSCLC = test system: HOP-92 NSCLC

Measured: growth

COc1cnc2c(c1)C(=O)c1c-2n(CCCNCCO)c(=O)c2ccncc12
active: NCI-H23 lung 1.25% | NCI-H226 lung -43.9% | NCI-H322M lung -2.47% | HOP-62 NSCLC 9.4% | NCI-H460 lung -41.6% | NCI-H522 lung -30.2% | A549/ATCC NSCLC 7.92% | COLO 205 colon -15.7% | DU-145 prostate 3.45% | K-562 leukemia 5.84% | MALME-3M melanoma -30.4% | MDA-MB-231 breast 6.98% | RXF 393 renal -11.1% | SF-295 CNS 6.34% | SF-539 CNS -15.2% | UACC-257 melanoma -19.3% | M14 melanoma -1.26%
inactive: 786-0 renal 12.3% | SF-268 CNS 14.8%

O=[N+]([O-])c1ccc(N/N=C(/C(=N/Nc2ccc([N+](=O)[O-])cc2)c2ccccc2)c2ccccc2)cc1
active: DU-145 prostate 9.75%
inactive: NCI-H23 lung 82.5% | NCI-H226 lung 97.5% | NCI-H322M lung 81.1% | HOP-62 NSCLC 76.6% | NCI-H460 lung 46.2% | HOP-92 NSCLC 107% | NCI-H522 lung 50.8% | A549/ATCC NSCLC 90.9% | 786-0 renal 103% | K-562 leukemia 84.4% | MALME-3M melanoma 100% | MDA-MB-231 breast 81.9% | RXF 393 renal 62.8% | SF-268 CNS 104% | SF-295 CNS 69.3% | SF-539 CNS 94.2% | UACC-257 melanoma 98.9% | M14 melanoma 80.2%

O=C(Cn1cc(CN2C(=O)c3ccccc3S2(=O)=O)nn1)Nc1nc2ccccc2s1
inactive: NCI-H23 lung 103% | NCI-H226 lung 105% | NCI-H322M lung 98.2% | HOP-62 NSCLC 89.5% | NCI-H460 lung 105% | NCI-H522 lung 84.2% | A549/ATCC NSCLC 90.6% | 786-0 renal 101% | COLO 205 colon 104% | DU-145 prostate 108% | K-562 leukemia 101% | MALME-3M melanoma 95% | MDA-MB-231 breast 108% | RXF 393 renal 117% | SF-268 CNS 97.3% | SF-295 CNS 101% | SF-539 CNS 98.4% | UACC-257 melanoma 101% | M14 melanoma 103%

O=C(Cn1cc(CN2CCCCCC2)nn1)Nc1ccc2c(ccn2Cc2ccccc2)c1
inactive: NCI-H23 lung 96.4% | NCI-H226 lung 81.5% | NCI-H322M lung 94.8% | HOP-62 NSCLC 80.6% | NCI-H460 lung 102% | HOP-92 NSCLC 64% | NCI-H522 lung 86.9% | A549/ATCC NSCLC 92.3% | 786-0 renal 87.8% | DU-145 prostate 101% | K-562 leukemia 79.5% | MALME-3M melanoma 91.1% | MDA-MB-231 breast 86% | RXF 393 renal 91.4% | SF-268 CNS 93.6% | SF-295 CNS 99.6% | SF-539 CNS 92.6% | UACC-257 melanoma 101% | M14 melanoma 94.1%

Clc1ccc2c(c1)N(c1ncnc3ccc(-c4cnc5[nH]ncc5c4)cc13)CC2
active: A549/ATCC NSCLC 6.23% | RXF 393 renal -10.5%
inactive: NCI-H23 lung 52.5% | NCI-H226 lung 24.4% | NCI-H322M lung 11.8% | HOP-62 NSCLC 24.4% | NCI-H460 lung 20.1% | NCI-H522 lung 40.2% | 786-0 renal 18.1% | COLO 205 colon 31.1% | DU-145 prostate 22.4% | K-562 leukemia 51.1% | MALME-3M melanoma 40.2% | MDA-MB-231 breast 27.3% | SF-268 CNS 35.1% | SF-295 CNS 23.1% | SF-539 CNS 24.9% | UACC-257 melanoma 44.3% | M14 melanoma 43.4%

O=C(Nn1c2c(sc1=Nc1ccccc1)C(=O)c1ccccc1C2=O)c1cc2ccc1CCc1ccc(cc1)CC2
active: MALME-3M melanoma -69.3% | M14 melanoma 4.14%
inactive: NCI-H23 lung 30.6% | NCI-H226 lung 51.2% | NCI-H322M lung 99.8% | HOP-62 NSCLC 66.4% | NCI-H460 lung 71.9% | HOP-92 NSCLC 107% | NCI-H522 lung 68% | A549/ATCC NSCLC 64% | 786-0 renal 81% | DU-145 prostate 71.7% | K-562 leukemia 77.8% | MDA-MB-231 breast 40% | RXF 393 renal 70.7% | SF-268 CNS 67.7% | SF-295 CNS 87.8% | SF-539 CNS 92.6% | UACC-257 melanoma 62.4%

CCCCC[C@@H]1Cc2cc(O)c(C(=O)O)c3c2[C@H](C[C@]2(OC[C@@H](CC(=O)[C@@](C)(CC)C(=O)OC)[C@@H]2C)O3)O1
inactive: NCI-H23 lung 112% | NCI-H226 lung 92.1% | NCI-H322M lung 105% | HOP-62 NSCLC 117% | NCI-H460 lung 109% | HOP-92 NSCLC 113% | NCI-H522 lung 117% | A549/ATCC NSCLC 107% | 786-0 renal 108% | DU-145 prostate 120% | K-562 leukemia 117% | MALME-3M melanoma 104% | MDA-MB-231 breast 100% | RXF 393 renal 119% | SF-268 CNS 108% | SF-295 CNS 121% | SF-539 CNS 100% | UACC-257 melanoma 87.6% | M14 melanoma 119%

O=C1c2cccc(NCCN=Cc3cc(O)ccc3O)c2C(=O)c2c(NCCN=Cc3cc(O)ccc3O)cccc21
active: NCI-H23 lung -26.1% | NCI-H226 lung 6.91% | NCI-H322M lung -11.3% | HOP-62 NSCLC -9.1% | NCI-H460 lung -70.8% | NCI-H522 lung -65% | A549/ATCC NSCLC -55.6% | 786-0 renal 0.261% | COLO 205 colon -41.4% | DU-145 prostate -68.5% | K-562 leukemia -94.8% | MALME-3M melanoma -24.6% | MDA-MB-231 breast -41% | RXF 393 renal -34.2% | SF-268 CNS -34.9% | SF-295 CNS -23.6% | SF-539 CNS -8.67% | M14 melanoma -4.47%
inactive: UACC-257 melanoma 57.9%
